From the supplement of paper PMC10338343 come the findings set out here.

± gives the standard deviation.

The subject of one assay is MILI (PIWIL2) piRISC loaded with L1MC piRNA (26 nt). The assay can be described thus: pre-steady-state target cleavage rate (min^-1); guide: L1MC piRNA 5'p-UAACUAAAUACUAUGCAAGCUGUAGG; MIWI and MILI are mouse PIWI proteins and EfPiwi is from a freshwater sponge; tags in brackets are library labels; higher = faster piRNA-guided slicing of the target. The settings on record: auxiliary factor: 500 nM mouse GTSF1. Here is the method:
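Cleave-'n-Seq: a library of target RNAs (target site embedded in constant flanks, ACAGCATTCCGCGTTAGTGATATCCG... 5' flank; DNA-blocked outside the site) at 0.1 nM was incubated with 1 nM active mouse MILI or MIWI piRISC (synthetic 5'-monophosphorylated piRNA guide) with or without 500 nM mouse GTSF1 at 33 °C for 1 min to 16 h. Uncleaved targets were sequenced and normalised to non-target controls, and the pooled three trials were fitted to a burst-and-steady-state model to give the pre-steady-state cleavage rate (min^-1; k3 is constrained to at most 1e-4). Sequence is the target site only; target names encode pairing extent (gX:gY) and contiguous / 1-mismatch / 2-mismatch / bulge geometry. Fits with R² ≤ 0 are excluded.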
In the case of UCCUGGAUGUGCUUGCAAAGUAUUUUGUUA, the “pre-steady-state target cleavage rate” value came to 0.0179 ± 0.0057.

For the sequence UCCUCCUACAGCUUGCAAAGUAUUUAGUUA, the “pre-steady-state target cleavage rate” value was found to be 0.167 ± 0.014.

In the case of UCCUGGAUCAGCUUGCAAAGUAUUUAGUAA, the “pre-steady-state target cleavage rate” value came out at 0.12 ± 0.0069.

Take UCCUGGAACAGCUUGCAUAGUAAUUAGUUA: the “pre-steady-state target cleavage rate” value is 0.268 ± 0.022.

As for UCCUGGAUGUCCUUGCAUAGUAUUAAGUUA, the “pre-steady-state target cleavage rate” value came out at 0.116 ± 0.019.

In the case of UCCUGGUACAGCUUGCAUAGUAAAUAGUUA, the “pre-steady-state target cleavage rate” value was determined as 0.238 ± 0.038.

On to UCCUGGAACAGGAUGCAUAGUAUUUAGUAA, for which the “pre-steady-state target cleavage rate” value is 0.221 ± 0.021.

For the sequence UCCUGGAUGUGCCUGCAUAGUAUUUAGUUA, the “pre-steady-state target cleavage rate” value is 0.0999 ± 0.015.

Turning to UCCUGGUACAGCUUGCAAAGUUUUUAGUUA, the “pre-steady-state target cleavage rate” value amounted to 0.0248 ± 0.0088.

For UCCUCCUACAGGAAGCAUAGUAUUUAGAAA, the “pre-steady-state target cleavage rate” value was 0.107 ± 0.017.

As to UCCUGGUACAGCAAGCAUAGUAUUUACAAA, the “pre-steady-state target cleavage rate” value worked out at 0.0528 ± 0.019.

As for UCCUGCAACAGCUUCCAUAGUAUUUAGUUA, the “pre-steady-state target cleavage rate” value is 0.112 ± 0.03.

Take UCCUGGUACAGCUUGCAUAGUAAAUUCAAA: the “pre-steady-state target cleavage rate” value amounted to 0.0147 ± 0.0074.

In the case of UCCUGGUACAGCUUUGCAUAGUAUUUAGUUA, the “pre-steady-state target cleavage rate” value worked out at 0.185 ± 0.018.

As to UCCUGGAUGAGCUUCGAUAGUAUUUAGUAA, the “pre-steady-state target cleavage rate” value came to 0.0558 ± 0.012.

Regarding UCCUGGAAGAGCUUGCAUAGUAUAUAGUUA, the “pre-steady-state target cleavage rate” value came out at 0.173 ± 0.019.

Turning to UCCUGGAACACGAUGCAUAGUAUUUAGUUA, the “pre-steady-state target cleavage rate” value turned out to be 0.14 ± 0.017.

In the case of UCCUGGAUGAGCUUGCAAAGUAUUUACAAA, the “pre-steady-state target cleavage rate” value was determined as 0.00757 ± 0.0048.

On to UCCUGGUACAGCUUGCAUUGAAUUUAGUUA, for which the “pre-steady-state target cleavage rate” value turned out to be 0.047 ± 0.015.

For the sequence UCCUGGAUGAGCUUGCAUAGUAUUUCAGUUA, the “pre-steady-state target cleavage rate” value was 0.207 ± 0.048.

For the sequence UCCUGGAUGAGCUUGCAUAGUACUUAGUUA, the “pre-steady-state target cleavage rate” value came out at 0.127 ± 0.018.

In the case of UCCUGCUACCGCUUGCAUAGUAUUUAGUUA, the “pre-steady-state target cleavage rate” value was 0.368 ± 0.035.

On to UCCUGGAUGAGGUUGCAUAGAAUUUAGUUA, for which the “pre-steady-state target cleavage rate” value was determined as 0.00935 ± 0.0046.

As for UCCUGGCACAGCUUGCAUAGUAUUUAGUUA, the “pre-steady-state target cleavage rate” value is 0.289 ± 0.053.

Still in this assay, the particulars now being: auxiliary factor: none (no GTSF1).
For the sequence UCCUCCUACAGCUUGCAAAGUAUUUAGUUA, the “pre-steady-state target cleavage rate” value came out at 0.00717 ± 0.0022.

Regarding UCCUGGAUCAGCUUGCAAAGUAUUUAGUAA, the “pre-steady-state target cleavage rate” value was 0.00426 ± 0.0026.

With UCCUGGAACAGCUUGCAUAGUAAUUAGUUA, the “pre-steady-state target cleavage rate” value was 0.00705 ± 0.0022.

In the case of UCCUGGAUGUCCUUGCAUAGUAUUAAGUUA, the “pre-steady-state target cleavage rate” value was determined as 0.00289 ± 0.0026.

Take UCCUGGAUGUCGUUGCAUAGUGAUUUAGUUA: the “pre-steady-state target cleavage rate” value worked out at 0.0042 ± 0.0032.

In the case of UCCUGGAACAGGAUGCAUAGUAUUUAGUAA, the “pre-steady-state target cleavage rate” value is 0.00369 ± 0.0022.

Consider UCCUGGAUGUGCCUGCAUAGUAUUUAGUUA, for which the “pre-steady-state target cleavage rate” value was found to be 0.00951 ± 0.003.

As for UCCUGGUACAGCUUGCAAAGUUUUUAGUUA, the “pre-steady-state target cleavage rate” value amounted to 0.00339 ± 0.0029.

With UCCUGGUACAGCUUUGCAUAGUAUUUAGUUA, the “pre-steady-state target cleavage rate” value came to 0.0164 ± 0.0048.

As to UCCUGGAUGUCGAACAAUAGUAUUUAGUUA, the “pre-steady-state target cleavage rate” value is < 0.0001.

UCCUGGAAGAGCUUGCAUAGUAUAUAGUUA: the “pre-steady-state target cleavage rate” value turned out to be 0.00457 ± 0.0025.

As to UCCUGGAACACGAUGCAUAGUAUUUAGUUA, the “pre-steady-state target cleavage rate” value is 0.00495 ± 0.0023.

As to UCCUGGUACAGCUUGCAUUGAAUUUAGUUA, the “pre-steady-state target cleavage rate” value turned out to be 0.00399 ± 0.0037.

As for UCCUGGAUGAGCUUGCAUAGUAUUUCAGUUA, the “pre-steady-state target cleavage rate” value came out at 0.00415 ± 0.0028.

UCCUGGAUGAGCUUGCAUAGUACUUAGUUA: the “pre-steady-state target cleavage rate” value stood at 0.00646 ± 0.0022.

Turning to UCCUGCUACCGCUUGCAUAGUAUUUAGUUA, the “pre-steady-state target cleavage rate” value was found to be 0.0103 ± 0.0044.

With UCCUGGCACAGCUUGCAUAGUAUUUAGUUA, the “pre-steady-state target cleavage rate” value was 0.0117 ± 0.0049.
